Measured values published in PubChem BioAssay AID1159580 (chemical genetic matrix, 2015).
In all, about 5,500 compounds went through this assay and about 2,000 (36%) were called active. Inconclusive results (about 18%) are left out. No stated cut-off is given here; in the data, active means normalized growth mostly below about 0.91 (no sharp cut-off); inconclusive means no clear call, values can overlap the other calls; inactive means mostly above about 0.92. This is one part of the list.

Experiment: chemical genetic growth profiling, strain panel (AID 1159580);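 further: tested at 20 µM; growth read once vehicle control cultures reached saturation at 30 °C; 1 = growth at the plate median or of vehicle wells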
Details: S. cerevisiae deletion strains, growth OD
[1] = locus YAL021C, strain ccr4, stronger effect = lower value
[2] = locus YAL026C, strain drs2, stronger effect = lower value
[3] = locus YAL030W, strain snc1, stronger effect = lower value
[4] = locus YBL061C, strain skt5, stronger effect = lower value
[5] = locus YBR009C, strain hhf1, stronger effect = lower value
[6] = locus YBR023C, strain chs3, stronger effect = lower value
[7] = locus YBR171W, strain sec66, stronger effect = lower value
[8] = locus YBR231C, strain swc5, stronger effect = lower value
[9] = locus YBR279W, strain paf1, stronger effect = lower value
[10] = locus YCL011C, strain gbp2, stronger effect = lower value
[11] = locus YCL016C, strain dcc1, stronger effect = lower value
[12] = locus YCL069W, strain vba3, stronger effect = lower value
[13] = locus YCR088W, strain abp1, stronger effect = lower value
[14] = locus YDL005C, strain med2, stronger effect = lower value
[15] = locus YDL040C, strain nat1, stronger effect = lower value
[16] = locus YDR001C, strain nth1, stronger effect = lower value
[17] = locus YDR069C, strain doa4, stronger effect = lower value
[18] = locus YDR137W, strain rgp1, stronger effect = lower value
[19] = locus YDR159W, strain sac3, stronger effect = lower value
[20] = locus YDR297W, strain sur2, stronger effect = lower value
[21] = locus YDR334W, strain swr1, stronger effect = lower value
[22] = locus YDR335W, strain msn5, stronger effect = lower value
[23] = locus YDR392W, strain spt3, stronger effect = lower value
[24] = locus YEL003W, strain gim4, stronger effect = lower value
[25] = locus YEL037C, strain rad23, stronger effect = lower value
[26] = locus YEL061C, strain CIN8 (second series), stronger effect = lower value
[27] = locus YER015W, strain faa2, stronger effect = lower value
[28] = locus YER016W, strain bim1, stronger effect = lower value
[29] = locus YER111C, strain swi4, stronger effect = lower value
[30] = locus YER155C, strain BEM2 (second series), stronger effect = lower value
[31] = locus YFR010W, strain ubp6, stronger effect = lower value
[32] = locus YGL167C, strain pmr1, stronger effect = lower value
[33] = locus YGL173C, strain kem1, stronger effect = lower value
[34] = locus YGL227W, strain vid30, stronger effect = lower value
[35] = locus YGL240W, strain doc1, stronger effect = lower value
[36] = locus YGL253W, strain hxk2, stronger effect = lower value
[37] = locus YHR013C, strain ard1, stronger effect = lower value
[38] = locus YHR027C, strain rpn1, stronger effect = lower value
[39] = locus YHR142W, strain chs7, stronger effect = lower value
[40] = locus YJL092W, strain hpr5, stronger effect = lower value
[41] = locus YJL095W, strain BCK1 (second series), stronger effect = lower value
[42] = locus YJL115W, strain asf1, stronger effect = lower value
[43] = locus YJL129C, strain trk1, stronger effect = lower value
[44] = locus YJL154C, strain vps35, stronger effect = lower value
[45] = locus YJL164C, strain tpk1, stronger effect = lower value
[46] = locus YJL166W, strain qcr8, stronger effect = lower value
[47] = locus YKL160W, strain elf1, stronger effect = lower value
[48] = locus YKR026C, strain gcn3, stronger effect = lower value
[49] = locus YKR091W, strain srl3, stronger effect = lower value
[50] = locus YLL001W, strain dnm1, stronger effect = lower value
[51] = locus YLL026W, stronger effect = lower value
[52] = locus YLL041C, strain sdh2, stronger effect = lower value
[53] = locus YLR027C, strain aat2, stronger effect = lower value
[54] = locus YLR221C, strain rsa3, stronger effect = lower value
[55] = locus YLR258W, strain gsy2, stronger effect = lower value
[56] = locus YLR262C, strain YPT6 (second series), stronger effect = lower value
[57] = locus YLR320W, strain mms22, stronger effect = lower value
[58] = locus YLR342W, strain FKS1, stronger effect = lower value
[59] = locus YLR357W, strain rsc2, stronger effect = lower value
[60] = locus YLR370C, strain arc18, stronger effect = lower value
[61] = locus YLR384C, strain iki3, stronger effect = lower value
[62] = locus YML120C, strain ndi1, stronger effect = lower value
[63] = locus YMR058W, strain fet3, stronger effect = lower value
[64] = locus YMR125W, strain sto1, stronger effect = lower value
[65] = locus YMR129W, stronger effect = lower value
[66] = locus YMR205C, strain PFK2, stronger effect = lower value
[67] = locus YMR231W, strain pep5, stronger effect = lower value
[68] = locus YNL071W, strain lat1, stronger effect = lower value
[69] = locus YNL209W, strain ssb2, stronger effect = lower value
[70] = locus YNL248C, strain rpa49, stronger effect = lower value
[71] = locus YNL322C, strain KRE1 (second series), stronger effect = lower value
[72] = locus YNR049C, strain mso1, stronger effect = lower value
[73] = locus YOR001W, strain rrp6, stronger effect = lower value
[74] = locus YOR070C, strain gyp1, stronger effect = lower value
[75] = locus YOR080W, strain dia2, stronger effect = lower value
[76] = locus YOR083W, strain WHI5, stronger effect = lower value
[77] = locus YOR106W, strain vam3, stronger effect = lower value
[78] = locus YOR265W, strain rbl2, stronger effect = lower value
[79] = locus YOR270C, strain vph1, stronger effect = lower value
[80] = locus YOR290C, strain snf2, stronger effect = lower value
[81] = locus YPL051W, strain arl3, stronger effect = lower value
[82] = locus YPL078C, strain atp4, stronger effect = lower value
[83] = locus YPL106C, strain sse1, stronger effect = lower value
[84] = locus YPL240C, strain hsp82, stronger effect = lower value

Measured: normalized growth

C=CC(N)CCC(=O)O (stereo unspecified)
inactive: locus YAL013W, strain DEP1, stronger effect = lower value 1.02 | [1] 0.971 | [2] 0.984 | [3] 0.985 | locus YAL040C, strain CLN3, stronger effect = lower value 1.07 | [4] 0.976 | [5] 0.99 | [6] 0.965 | [7] 0.955 | [8] 0.99 | [9] 0.986 | [10] 0.975 | [11] 0.976 | locus YCL061C, strain MRC1 (second series), stronger effect = lower value 1 | locus YCL061C, strain MRC1, stronger effect = lower value 0.973 | [12] 0.98 | [13] 0.986 | [14] 0.977 | [15] 0.984 | [16] 0.975 | [17] 0.992 | [18] 0.94 | locus YDR150W, strain NUM1, stronger effect = lower value 1 | [19] 1.01 | locus YDR195W, strain ref2 1 | [20] 0.986 | [21] 0.972 | [22] 0.981 | locus YDR363W, strain ESC2, stronger effect = lower value 0.993 | [23] 0.922 | [24] 0.996 | [25] 0.975 | [26] 0.982 | locus YER002W, strain NOP16, stronger effect = lower value 0.993 | [27] 0.992 | [28] 0.999 | [29] 0.973 | [30] 0.988 | [31] 0.972 | [32] 0.973 | [33] 0.975 | [34] 0.99 | [35] 0.993 | [36] 0.98 | locus YGR078C, strain PAC10, stronger effect = lower value 0.987 | locus YGR229C, strain SMI1, stronger effect = lower value 1.03 | [37] 0.973 | [38] 0.972 | [39] 0.94 | [40] 0.983 | [41] 0.987 | [42] 0.972 | [43] 0.977 | [44] 0.974 | [45] 0.979 | [46] 0.971 | locus YJL187C, strain SWE1, stronger effect = lower value 0.983 | locus YJR075W, strain HOC1, stronger effect = lower value 1.01 | [47] 0.964 | [48] 0.983 | [49] 0.985 | [50] 0.96 | [51] 1 | [52] 0.981 | [53] 0.984 | [54] 0.958 | [55] 0.981 | [56] 0.975 | [57] 0.952 | [58] 0.97 | [59] 0.971 | [60] 0.968 | [61] 0.965 | [62] 0.981 | [63] 0.98 | [64] 0.968 | [65] 0.988 | [66] 0.955 | [67] 0.97 | locus YMR307W, strain GAS1, stronger effect = lower value 1.02 | [68] 0.986 | locus YNL128W, strain TEP1, stronger effect = lower value 0.972 | locus YNL175C, strain NOP13, stronger effect = lower value 0.99 | locus YNL197C, strain WHI3, stronger effect = lower value 0.994 | [69] 0.991 | locus YNL224C, strain SQS1, stronger effect = lower value 0.991 | [70] 0.968 | [71] 0.967 | [72] 0.994 | [73] 0.996 | [74] 0.998 | [75] 0.974 | locus YOR083W, strain WHI5 (second series), stronger effect = lower value 0.991 | [76] 0.967 | [77] 0.961 | [78] 0.98 | [79] 0.939 | [80] 0.945 | [81] 0.973 | locus YPL055C, strain LGE1, stronger effect = lower value 1 | [82] 0.961 | [83] 0.971 | [84] 0.986

Cc1c(S(=O)(=O)O)oc2c1C(=O)C(=O)c1c-2ccc2c1CCCC2(C)C
inactive: [1] 0.946 | [2] 0.923 | [4] 0.954 | [6] 0.943 | [7] 0.937 | [9] 0.985 | [11] 0.958 | [12] 0.983 | [13] 0.946 | [14] 0.963 | [15] 0.959 | [16] 0.955 | locus YDR195W, strain ref2 0.974 | [20] 0.939 | [21] 0.924 | [22] 0.962 | [24] 0.928 | [25] 0.947 | [26] 0.956 | [27] 0.93 | [28] 0.94 | [29] 0.965 | [31] 0.943 | [32] 0.928 | [33] 0.965 | [34] 0.968 | [36] 0.982 | [37] 0.913 | [38] 0.962 | locus YHR030C, strain SLT2, stronger effect = lower value 0.982 | locus YHR079C, strain IRE1, stronger effect = lower value 0.959 | [39] 0.994 | [40] 0.956 | locus YJL095W, strain BCK1, stronger effect = lower value 0.979 | [42] 0.952 | [44] 0.969 | [45] 0.918 | locus YJR066W, strain TOR1, stronger effect = lower value 0.934 | [48] 0.932 | [49] 0.95 | [50] 0.962 | [52] 0.938 | locus YLR113W, strain HOG1, stronger effect = lower value 0.967 | [55] 0.95 | [58] 0.916 | [59] 0.905 | [60] 0.949 | [61] 0.926 | [64] 1 | [66] 0.912 | [67] 0.933 | locus YNL183C, strain NPR1, stronger effect = lower value 0.932 | [69] 0.955 | [70] 0.962 | [71] 0.916 | [72] 0.976 | [73] 0.935 | [74] 0.949 | [75] 0.93 | locus YOR231W, strain MKK1, stronger effect = lower value 0.98 | [78] 0.937 | [79] 0.956 | [80] 0.95 | [82] 0.931 | [83] 0.857 | locus YPL256C, strain CLN2, stronger effect = lower value 0.968
active: [3] 0.92 | [5] 0.885 | [8] 0.889 | [10] 0.861 | [17] 0.874 | [18] 0.631 | [19] 0.808 | [23] 0.586 | [30] 0.779 | [35] 0.817 | [41] 0.912 | [43] 0.859 | [46] 0.893 | [47] 0.896 | [51] 0.924 | [53] 0.9 | [54] 0.891 | [56] 0.57 | [57] 0.871 | [62] 0.9 | [63] 0.839 | [65] 0.918 | [68] 0.726 | [76] 0.856 | [77] 0.821 | [81] 0.873 | [84] 0.921
